# Whole data set: some 2,000 compounds, median “B-score” near -0.0024, cut for the highest 2% near 4. The sample as a whole holds a higher share of the highest values than the screen did. Where a SMILES comes first, the peptide text is derived from it. [ ]: non-standard residue; d: D form. dPhe(4-Cl) = N[C@H](Cc1ccc(Cl)cc1)C(=O)O; d2Nal = N[C@H](Cc1ccc2ccccc2c1)C(=O)O; dCit = NC(=O)NCCC[C@@H](N)C(=O)O; d3Pal = N[C@H](Cc1cccnc1)C(=O)O
# Test system: Balamuthia mandrillaris (ATCC PRA-291) trophozoites, axenic culture
# Test: primary screen, b score
# Conditions: 20 µM
# Protocol: Screening of a clinically approved library of compounds, compiled by the Small Molecule Discovery Center (SMDC) at the UCSF, was completed at 20 µM in 0.2% DMSO. All 2,177 drugs in the library were stored as 10 mM stocks dissolved in 100% DMSO (Sigma-Aldrich) at −20°C. B. mandrillaris amoebae were resuspended in axenic medium and distributed into opaque 384-well plates (Corning) at a density of 3,000 amoebae per well using a BioMek NX liquid handler. Negative-control wells were treated with vehicle only (0.2% DMSO in axenic medium), and positive-control wells simulating total destruction of amoebae were seeded with amoeba lysate generated by 3 consecutive freeze-thaw cycles. Following 72 h of incubation, 30 µl of CellTiter Glo reagent (CTG; Promega) was added to each well. The luminescence was measured with a Promega GloMax-Multi+ plate reader at 2, 4, and 8 h after CTG addition. […] The B-score, representing a plate-based statistical approach for correcting row, column, and edge effects, was also calculated for each compound in the library (75).
row,Structure (SMILES),B-score
1,O=C1CCCC(=O)C1C(=O)c1ccc(C(F)(F)F)cc1[N+](=O)[O-],4.46
2,CC(C)C(=O)Nc1ccc([N+](=O)[O-])c(C(F)(F)F)c1,0.258
3,C[C@H](CCC(=O)O)[C@H]1CCC2C3C(CC[C@@]21C)[C@@]1(C)CC[C@@H](O)C[C@H]1C[C@H]3O (stereo partly shown),0.903
4,CSc1ccc2c(c1)C(N1CCN(C)CC1)Cc1ccccc1S2 (stereo not shown),4.72
5,CSc1ccc2c(c1)N(CCC1CCCCN1C)c1ccccc1S2 (stereo not shown),-2.17
6,CCSc1ccc2c(c1)N(CCCN1CCN(C)CC1)c1ccccc1S2,0.621
7,CC(C1=C(CCN(C)C)Cc2ccccc21)c1ccccn1 (stereo not shown),0.12
8,CCC(CC)(CC(=O)Nc1cccc(/C=C/c2nc(C3CCC3)cs2)c1)C(=O)O,-0.153
10,OC[C@H]1O[C@@H](n2cnc3c2NC=NC[C@H]3O)C[C@@H]1O,-0.0925
11,Nc1nc(Cl)nc2c1ncn2C1O[C@H](CO)[C@@H](O)[C@@H]1F (stereo partly shown),3.21
12,Nc1nc(Cl)nc2c1ncn2[C@H]1C[C@H](O)[C@@H](CO)O1,-1.53
13,Nc1nc(Cl)nc2c1ncn2[C@@H]1O[C@H](CO)[C@@H](O)[C@@H]1F,4.42
14,O=C(O)c1ccc(S(=O)(=O)N(Cl)Cl)cc1,1.61
15,Cc1nc2c([nH]1)-c1ccccc1N(C(=O)c1ccc(NC(=O)c3ccccc3-c3ccccc3)cc1)CC2,0.432
16,CC1=C(/C=C/C(C)=C/C=C/C(C)=C/C(=O)O)C(C)(C)CCC1,-2.29
17,O=C1Nc2ccc(Cl)cc2C(c2ccccc2Cl)=NC1O (stereo not shown),0.787
18,COc1ccc(C(=O)Nc2ccccc2CCC2CCCCN2C)cc1 (stereo not shown),1.2
19,COc1ccc(C(=O)CC(=O)c2ccc(C(C)(C)C)cc2)cc1,0.547
20,COc1ccc(C(=O)N2CCCC2=O)cc1,3.97
21,CCCCCCCCCC(=O)N[C@@H](Cc1c[nH]c2ccccc12)C(=O)N[C@@H](CC(N)=O)C(=O)N[C@@H](CC(=O)O)C(=O)N[C@@H]1C(=O)NCC(=O)N[C@@H](CCCN)C(=O)N[C@@H](CC(=O)O)C(=O)N[C@H](C)C(=O)N[C@@H](CC(=O)O)C(=O)NCC(=O)N[C@H](CO)C(=O)NC([C@@H](C)CC(=O)O)C(=O)N[C@@H](CC(=O)c2ccccc2N)C(=O)O[C@H]1C (stereo partly shown),-0.0797
22,CC[C@]1(O)C[C@H]2CN(CCc3c([nH]c4ccccc34)[C@@](C(=O)OC)(c3cc4c(cc3OC)N(C)[C@H]3[C@@](O)(C(N)=O)[C@H](O)[C@]5(CC)C=CCN6CC[C@]43[C@@H]65)C2)C1,0.225
23,C#C[C@]1(O)CC[C@H]2[C@@H]3CCc4cc(O)ccc4[C@H]3CC[C@@]21C,1.29
24,O=C(O)CN(CCN(CC(=O)O)CC(=O)O)CC(=O)O [130802-L4],1.65
25,CCOC(=O)[C@H](CCc1ccccc1)N[C@@H](C)C(=O)N1[C@H](C(=O)O)C[C@@H]2CCC[C@@H]21,0.0961
26,CC(=O)Nc1ccccc1,1.19

row,Structure (SMILES),B-score
1,O=C(CCCCCCC(=O)Nc1ccccc1)NO,6.71
2,O=C(Nc1ccccc1)c1ccccc1O,2.94
3,CO[C@@]1(NC(=O)C(C(=O)O)c2ccc(O)cc2)C(=O)N2C(C(=O)O)=C(CSc3nnnn3C)CO[C@@H]21 (stereo partly shown),-2.22
4,Clc1ccccc1C(c1ccccc1)(c1ccccc1)n1ccnc1,0.597
5,CN[C@@H]1C(OC2[C@H](O[C@H]3[C@H](O)[C@@H](O)[C@H](N=C(N)N)[C@@H](O)[C@@H]3N=C(N)N)OC(C)[C@]2(O)CO)OC(CO)C(O)C1O (stereo partly shown),-0.0786
6,CN1C[C@H](C(=O)N[C@]2(C)O[C@@]3(O)C4CCCN4C(=O)[C@H](Cc4ccccc4)N3C2=O)C=C2c3cccc4[nH]cc(c34)C[C@H]21 (stereo partly shown),0.00794
7,O=S(=O)(O)CCCS(=O)(=O)O,-0.716
8,CN1C(=O)CC(C)(c2ccccc2)C1=O (stereo not shown),-0.587
9,N=C(N)N/N=C\c1c(Cl)cccc1Cl,1.73
10,CCn1nc(C(=O)O)c(=O)c2cc3c(cc21)OCO3,0.0115
11,CN(C)CCCOc1nn(Cc2ccccc2)c2ccccc12 [255688-L2],-0.0539
12,O=C(O)c1nn(Cc2ccc(Cl)cc2Cl)c2ccccc12,4.66
13,Nc1nc(N)nc(-c2cc(Cl)ccc2Cl)n1,-4.01
14,O=C(N/N=C/c1ccc([N+](=O)[O-])o1)c1ccc(O)cc1,-0.646
15,CO[C@H]1/C=C/O[C@@]2(C)Oc3c(C)c(O)c4c(O)c(c(/C=N/N5CCN(C6CCCC6)CC5)c(O)c4c3C2=O)NC(=O)/C(C)=C\C=C\[C@H](C)[C@H](O)[C@@H](C)[C@@H](O)[C@@H](C)[C@H](OC(C)=O)[C@@H]1C,2.93
16,CC1=NN(c2ccccc2)C(=O)C1,-0.154
17,COc1cccc2c1C(=O)c1c(O)c3c(c(O)c1C2=O)C[C@@](O)(C(=O)CO)C[C@@H]3O[C@H]1C[C@H](N)[C@H](O)[C@H](C)O1,9.99
18,COc1cccc2c1C(=O)c1c(O)c3c(c(O)c1C2=O)C[C@@](O)(C(=O)CO)C[C@@H]3O[C@H]1C[C@H](N)[C@@H](O)[C@H](C)O1,4.02
19,COc1cccc2c1C(=O)c1c(O)c3c(c(O)c1C2=O)C[C@@](O)(C(C)=O)C[C@@H]3O[C@H]1C[C@H](N)[C@H](O)[C@H](C)O1,0.546
20,COc1cccc2c1C(=O)c1c(O)c3c(c(O)c1C2=O)C[C@@](O)(C(=O)CO)C[C@@H]3OC1C[C@H](N)[C@H](O)[C@H](C)O1 (stereo partly shown),0.333
21,CCCCC(=O)OCC(=O)[C@]1(O)Cc2c(O)c3c(c(O)c2[C@@H](O[C@H]2C[C@H](NC(=O)C(F)(F)F)[C@H](O)[C@H](C)O2)C1)C(=O)c1c(OC)cccc1C3=O,-0.809
22,CC(=O)[C@]1(O)Cc2c(O)c3c(c(O)c2[C@@H](O[C@H]2C[C@H](N)[C@H](O)[C@H](C)O2)C1)C(=O)c1ccccc1C3=O,-0.033
23,CC(CCc1ccccc1)NC(C)C(O)c1ccc(O)cc1 (stereo not shown),1.37
24,CCn1cc(C(=O)O)c(=O)c2cc(F)c(N3CCN(C)CC3)cc21 [518631-L6],0.04
25,CC(=O)N[C@H](Cc1ccc2ccccc2c1)C(=O)N[C@H](Cc1ccc(Cl)cc1)C(=O)N[C@H](Cc1cccnc1)C(=O)N[C@@H](CO)C(=O)N[C@@H](Cc1ccc(O)cc1)C(=O)N[C@H](CCCNC(N)=O)C(=O)N[C@@H](CC(C)C)C(=O)N[C@@H](CCCN=C(N)N)C(=O)N1CCC[C@H]1C(=O)N[C@H](C)C(N)=O (Ac-[d2Nal][dPhe(4-Cl)][d3Pal]SY[dCit]LRP[dA]-NH2),-2.68
26,Cc1c(F)c(N2CCNC(C)C2)cc2c1c(=O)c(C(=O)O)cn2C1CC1 (stereo not shown),-0.223

row,Structure (SMILES),B-score
1,O=C(O)CCCCCCCC(=O)O,0.466
2,CC(CN(C)C)CN1c2ccccc2Sc2ccccc21 (stereo not shown),0.0868
3,CO[C@H]1/C=C/O[C@@]2(C)Oc3c(C)c(O)c4c(O)c(c5c(c4c3C2=O)=NC2(CCN(CC(C)C)CC2)N=5)NC(=O)/C(C)=C\C=C\[C@H](C)[C@H](O)[C@@H](C)[C@@H](O)[C@@H](C)[C@H](OC(C)=O)[C@@H]1C,1.11
4,OCCOCCN1CCN(C(c2ccccc2)c2ccc(Cl)cc2)CC1 (stereo not shown) [130849-L5],1.53
5,C=C1CC[C@H](O)C/C1=C/C=C1\CCC[C@]2(C)C([C@H](C)/C=C/[C@H](C)C(C)C)CC[C@@H]12 (stereo partly shown),0.264
6,CCc1cc2c(cc1CC)CC(NC[C@H](O)c1ccc(O)c3nc(O)ccc13)C2,1
7,Nc1ccc(S(=O)(=O)c2ccc(N)cc2)cc1,-0.0896
8,Cc1cc(N)c2ccccc2[n+]1CCCCCCCCCC[n+]1c(C)cc(N)c2ccccc21,13
9,Nc1ccn([C@@H]2CS[C@H](CO)O2)c(=O)n1,1.59
10,CN1C(CSCC(F)(F)F)Nc2cc(Cl)c(S(N)(=O)=O)cc2S1(=O)=O (stereo not shown),0.321
11,CCN[C@H]1C[C@H](C)S(=O)(=O)c2sc(S(N)(=O)=O)cc21,-1.38
12,CC[C@@]1(O)C(=O)OCc2c1cc1n(c2=O)Cc2cc3c(CN(C)C)c(O)ccc3nc2-1,2.13
13,CCCCCCCCCCCCCCCCCCCCCCO,-0.00277
14,CCCCCCCCCCCCC[N+](C)(C)Cc1ccccc1,3.43
15,CCCCCCCCCCCCCCCC[n+]1ccccc1,7.82
16,O=S(=O)(OC[C@H]1O[C@@H](O[C@]2(COS(=O)(=O)[O][Al]([OH])[OH])O[C@H](OS(=O)(=O)[O][Al]([OH])[OH])[C@@H](OS(=O)(=O)[O][Al]([OH])[OH])[C@@H]2OS(=O)(=O)[O][Al]([OH])[OH])[C@H](OS(=O)(=O)[O][Al]([OH])[OH])[C@@H](OS(=O)(=O)[O][Al]([OH])[OH])[C@@H]1OS(=O)(=O)[O][Al]([OH])[OH])[O][Al]([OH])[OH],-0.0184
17,C/C=C/C/C=C/CCC(=O)[C@H]1O[C@H]1C(N)=O,-0.632
18,CN(CC(=O)O)C(=N)N,-5.89
19,CN1C2CCC[C@H]1C[C@H](NC(=O)c1nn(C)c3ccccc13)C2,-0.598
20,C[S+](CC[C@H](N)C(=O)O)C[C@H]1O[C@@H](n2cnc3c(N)ncnc32)[C@H](O)[C@@H]1O (stereo partly shown),0.856
21,CC(=O)c1ccc2c(c1)N(CCCN1CCC(CCO)CC1)c1ccccc1S2,-0.0165
22,Oc1ccc(Cl)cc1,0.00397
23,CC(C)(C)CC(C)(C)c1ccc(O)c(Cc2ccc(Cl)cc2Cl)c1,2.02
24,Oc1ccc(Cl)cc1Cc1cc(Cl)ccc1O,5.34

# — publication PMC6212833
